Assay outcomes (PubChem)
A selection: hits, their analogues and other compounds. The true share with any hit is near 5.9%.
RORgamma inh: blocks mouse ROR gamma transcriptional activity; P51450; Drosophila S2 Gal4-RORgamma UAS-luciferase reporter, 20 h; Potency, µM (top dose mostly 53.6 µM), without a hit: at the top dose activity change, negative = inhibition, hits mostly inhibitors; actives 5.4% (n = 310,000); AID 2551; further: potency means the concentration at half of the fitted maximal effect; nearly all actives have a fitted effect of over 60% in size
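Schneider cells (Drosophila), stable Gal4 DBD–ROR gamma + UAS-luc; 1 hr cmpd preincubation; Cu2+ induction 700 uM final; 20 hr ambient; luminescence.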
Gal4-VP16 FLuc: inhibits Gal4-VP16 luciferase reporter, ROR gamma counter-screen; Drosophila S2 Gal4-VP16 UAS-luciferase, luminescence, 20 h; Potency, µM (doses to about 53.6 µM), for inactives: at the highest dose activity, negative = inhibition, hits mostly inhibitors; actives 3.5% (n = 310,000); AID 2546;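 further: Gal4-VP16 expression switched on by copper sulfate through the metallothionein promoter; potency means the concentration at half of the fitted maximal effect; nearly all actives have a fitted effect of over 50% in size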
TrxR1 substrate: is turned over as a substrate by rat TrxR1. actives 0.01% (n = 390,000). AID 588456. Potency, µM (doses to about 114 µM), inactives show at the top dose activity change, negative = substrate turnover. O89049. purified TrxR1 substrate turnover, NADPH consumption readout; further: potency means the concentration at half of the fitted maximal effect; nearly all actives have a fitted effect of over 50% in size
Target sequence (O89049 whole entry, looked up): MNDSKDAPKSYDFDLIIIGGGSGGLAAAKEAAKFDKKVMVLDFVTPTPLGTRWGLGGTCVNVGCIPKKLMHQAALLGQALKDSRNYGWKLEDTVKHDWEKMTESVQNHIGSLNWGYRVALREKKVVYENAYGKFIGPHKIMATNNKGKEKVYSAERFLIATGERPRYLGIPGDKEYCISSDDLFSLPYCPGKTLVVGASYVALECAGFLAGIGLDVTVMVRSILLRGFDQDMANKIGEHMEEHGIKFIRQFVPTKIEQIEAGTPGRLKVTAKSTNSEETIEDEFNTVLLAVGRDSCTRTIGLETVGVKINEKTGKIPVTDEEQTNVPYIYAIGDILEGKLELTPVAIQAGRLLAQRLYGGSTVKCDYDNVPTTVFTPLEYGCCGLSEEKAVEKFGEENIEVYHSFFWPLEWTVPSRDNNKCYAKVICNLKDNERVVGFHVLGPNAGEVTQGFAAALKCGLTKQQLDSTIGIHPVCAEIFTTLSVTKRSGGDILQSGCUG
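Rat TrxR1, dispensed at 90 nM, was prereduced with 400 uM NADPH (final) for 5 min at ~22 deg C, then incubated with compound 15 min before 400 uM selenite. A first-read NADPH fluorescence drop versus no-compound background flagged substrates.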
GALK inhibitor: galactokinase (human) inhibition. AID 1868. Purified GALK, Kinase-Glo residual ATP luminescence. Potency, µM (titrated, usually from 57.5 µM), without a hit: at the highest dose activity change, negative = inhibition, most hits filed as inhibitors. actives 0.007% (n = 270,000); further: potency means the concentration at half of the fitted maximal effect
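Compounds were pin-transferred into ATP buffer (35 uM final), then GALK plus galactose (5 nM, 100 uM final) was added. After 1 h at room temperature, Kinase-Glo Plus was added and luminescence read after 10 min.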
TrxR1 inh: rat TrxR1 inhibition. recombinant rTrxR1, NADPH fluorescence consumption, selenite substrate. actives 1% (n = 390,000). Potency, µM (series often up to 114 µM), for the others: at the top dose activity change, negative = inhibition, most hits filed as inhibitors. AID 588453; further: potency means the concentration at half of the fitted maximal effect; nearly all actives have a fitted effect of over 65% in size
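Rat TrxR1 (90 nM in the dispensed reagent) was pre-reduced with 400 uM NADPH for 5 min at room temperature, then incubated with compound for 15 min. After 400 uM selenite was added, NADPH fluorescence (Ex 340/Em 450 nm) was followed for 8 min.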
FBPA coupling cs: coupling enzyme interference in Giardia aldolase counter-screen; coupling enzyme system counterscreen, AmpLite Red fluorescence; activity change, negative = inhibition, % at 58.2 µM, hits read low; actives 0.67% (n = 290,000); in the data active means activity change below about -30%
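Counterscreen lacking aldolase: glyceraldehyde-3-phosphate coupling-enzyme reagent preincubated 10 min at RT with compound (at 57.5 uM final), then substrate/coupling system with AmpLite Red added; fluorescence read at 525/598 nm after 20 min RT.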
* hit, by the source's call; ? = inconclusive; / = not tested or not shown; ! = not confirmed by another sample; [ ] = dose if it differs, or a comment. Unless noted, the call rests on the fitted dose curve; in most records, active means well fitted curve in the direction sought with a large enough effect; inconclusive means small, poorly fitted or top-dose-only effect, or another doubt; inactive means no such curve, though single readings can be large; an effect the other way counts as inactive or inconclusive. On the % scale 0 is the no-effect control and ±100 the full control effect.

SMILES	RORgamma inh	Gal4-VP16 FLuc	TrxR1 substrate	GALK inhibitor	TrxR1 inh	FBPA coupling cs
O=C(CC(=O)Nc1ccccc1[N+](=O)[O-])Nc1ccccc1[N+](=O)[O-]	20.5%	1.3%	-6.9%	-1.6%	12.3%	-2.0
CC(NC(=O)/C(C#N)=C/c1ccc(Cl)c([N+](=O)[O-])c1)c1ccccc1 (configuration not stated)	?	?	-5.1%	-3.0%	39.8µM*	-11.0
Cc1ccc(O)c(NC(=O)c2cc(-c3ccccc3Cl)on2)c1	33.8%	5.5%	-7.0%[57.1 µM]	-5.0%	-5.2%[57.1 µM]	2.1
C=C1CCc2c([nH]c3ccc(OCC(C)C)cc23)C1=O	14.1µM*	?	7.5%[57.1 µM]	-4.1%	17.4%[57.1 µM]	0.2
COc1cccc(OC)c1C(=O)Nc1cc2c(cc1N1CCOCC1)n(C)c(=O)n2C	-6.7%	-6.4%	5.1%	0.1%	17.1%	-0.7
O=C(Nc1nc2ccccc2n1CCOc1ccccc1)c1ccco1	2µM*	5.01µM*	3.4%[57.1 µM]	3.4%	26.0%[57.1 µM]	-12.3
O=C(CNc1ccccc1)N/N=C/c1ccc2c(c1)OCO2	35.0%	4.5%	-4.5%	-0.3%	20.3%	0.1
O=C(Cc1ccccc1)NCCc1cccc(Cl)c1	?	-19.6%	-8.7%	0.2%	-11.4%	3.5
Cc1ccc(OCC(=O)Nc2ccc3c(c2)sc(=O)n3C)cc1	/	/	-13.1%	/	-4.0%	/
O=C(c1cc(-c2ccc(Cl)cc2Cl)on1)N1CCOCC1	10µM*	?	2.2%	1.5%	-5.7%	2.7
C=CCn1c(C)cc(C2=NNC(=NCc3ccccc3)SC2)c1C	23.5%	-5.1%[10 µM]	6.9%[57.1 µM]	-2.8%	29.0%[57.1 µM]	-19.8
C=CCc1cccc(C=Nc2ccc(Br)cc2)c1O	5.3%	-18.2%	-1.6%	-0.2%	12.5%	2.8
CCc1ccccc1NC(=O)CCCSc1nc2ccccc2s1	?	?	-2.4%	/	15.6%	-2.3
O=C(COc1ccccc1-c1nnc(-c2ccccc2)o1)Nc1ccc(Br)cc1F	/	/	2.5%[57.1 µM]	/	5.9%[57.1 µM]	/
COC(=O)c1ccc(C)cc1C1CN=NC12Cc1cc(C)ccc1C2=O (configuration not stated)	/	/	-8.0%	/	?	/
Cc1ccc(C2=NOC(C)(c3nnc(-c4ccc(F)cc4)o3)C2)cc1 (configuration not stated)	2.5%	-4.6%	-1.8%	0.7%	9.5%	0.6
CCn1c(-c2ccc3ncccc3c2)n[nH]c1=S	11.2µM*	?	-5.2%	-3.0%	-31.3%	-0.1
COc1ccc(/C=N/NC(=O)c2c(Br)cnn2C)c2ccccc12	20µM*	2.82µM*	-7.7%	-1.4%	-13.7%	0.6
COc1ccccc1N1CCN(/N=C(\C)c2ccccc2O)CC1	22.3%	4.6%	-6.1%	2.7%	19.2%	2.7
CC1=C(C(N)=O)C(c2ccc(Cl)cc2)n2nc(CCCO)nc2N1 (configuration not stated)	4.5%	2.8%	0.7%	/	-7.6%	-1.1
COc1ccccc1NC(=S)N(Cc1ccccc1)Cc1cccs1	0.4%	-11.1%[10 µM]	2.8%[57.1 µM]	-0.8%	36.0%[57.1 µM]	7.5
CCOc1ccccc1C(=O)Nc1ccc(S(=O)(=O)Nc2onc(C)c2C)cc1	/	/	2.9%	/	2.0%	/
O=C(CS(=O)(=O)c1cn(Cc2ccc(F)cc2)c2ccccc12)N1CCOCC1	34.2%	0.3%	-6.8%[57.1 µM]	1.0%	9.3%[57.1 µM]	3.4
O=C(Nc1nc2ccccc2s1)C1c2ccccc2Oc2ccccc21	11.2µM*	?	-4.2%	/	-11.1%	-0.3
S=C(NCCc1ccccc1)N/N=C/C1CCCCC1	1.41µM*	5.62µM*	/	-1.6%	/	-2.1
SMILES	RORgamma inh	Gal4-VP16 FLuc	TrxR1 substrate	GALK inhibitor	TrxR1 inh	FBPA coupling cs
COc1ccc(CNC(=O)Cc2nn(C)c(=O)c3ccccc23)cc1	?	8.91µM*	0.1%[57.1 µM]	0.0%	-4.3%[57.1 µM]	2.2
O=C(N/N=C1/CCSC1)c1cc(Br)ccc1O	7.94µM*	-11.2%[10 µM]	19.4%	0.0%	6.1%[57.1 µM]	1.9
Cc1cccc(-n2ncc3c(NCc4ccco4)ncnc32)c1	?	3.8%	6.4%[57.1 µM]	-0.6%	1.8%[57.1 µM]	-8.0
Cc1cccc(C(=O)NC(=S)NNC(=O)c2ccccc2Cl)c1	4.47µM*	?	-8.2%	2.7%	?	3.4
O=C(c1cc(-c2ccc3c(c2)OCO3)on1)N1CCN(c2ccccc2)CC1	29.6%	1.3%	-6.1%	-0.1%	-4.7%	0.8
C[C@H](NC(=O)c1nc[nH]c1C(=O)NC(c1ccccc1)c1ccccc1)C(=O)OCc1ccccc1	?	35.5µM*	5.8%[57.1 µM]	2.9%	53.1%	-3.6
COc1cc(OC)c(NC(=O)c2csc3c2CCC(C)C3)cc1Cl (configuration not stated)	/	/	28.5%	/	51.1%	/
O=S(=O)(c1ccc2ncn(O)c2c1)N1CCOCC1	-1.4%	8.8%	10.4%	0.9%	33.6%	-0.7
O=C1CCC(=O)N1c1nc2n(n1)C(c1ccccc1)C=C(c1ccc(Br)cc1)N2 (configuration not stated)	4.6%	0.5%	-0.1%	2.3%	70.8µM*	-2.0
Cc1ccc(C)c(S(=O)(=O)NCc2ccncc2)c1	?	?	9.1%[57.1 µM]	-2.2%	7.6%[57.1 µM]	0.3
COC(=O)CCC(=O)OC1(C)C(=O)C=C2C=C(C3CC3)N(C3CC3)C=C2C1=O (configuration not stated)	-8.6%	-10.0%	-6.3%[57.1 µM]	-0.3%	21.8%[57.1 µM]	-46.6*!
COc1cccc(NC(=S)NCc2ccccc2)c1	10µM*	8.91µM*	6.5%	2.2%	-15.3%	-0.3
Cn1c(SCC(=O)N/N=C/c2ccc([N+](=O)[O-])s2)nnc1-c1ccccc1	11.2µM*	20µM*	3.7%[57.1 µM]	0.8%	-63.8%	-5.7
O=C(N/N=C1/CC2CCC1C2)c1cc2ccccc2cc1O (configuration not stated)	0.891µM*	0.794µM*	-2.7%	-2.1%	21.8%	/
Cc1ccc(C(C)NC(=S)NCc2ccc(F)cc2)cc1C (configuration not stated)	3.55µM*	5.01µM*	-5.1%	1.9%	7.3%	2.1
Cc1ccc(NS(=O)(=O)c2cccc3nsnc23)cc1	16.8%	-2.6%	4.4%	-1.1%	5.3%	-37.8*
Cc1ccc2nc(-c3cccc(NC(=O)c4ccco4)c3)[nH]c2c1	13.6%	?	1.1%	0.0%	-20.1%	-9.9
C=CCC(CC=C)(NC(=O)c1ccccc1C)c1ccccc1	6.0%	-7.4%	-3.6%	5.3%	-3.2%	0.6
COc1ccc(O)c(/C=N/NC(=S)NCCc2ccccc2)c1	3.16µM*	7.08µM*	19.6%	3.9%	12.2%	-1.5
COc1cc(-c2nc(-c3cccc(Cl)c3)c(-c3ccccc3)[nH]2)cc(OC)c1OC	/	/	18.8%	/	49.3%	/
O=C(NCc1cccs1)C1CCN(S(=O)(=O)N2CCCC2)CC1	0.5%	-5.0%	19.8%	0.4%	30.0%	/
CCOc1ccc(NC(=O)CSc2nnc(C)n2CCCOC)cc1	14.8%	-7.0%	0.6%	0.0%	18.3%	-2.4
CC1=C/C(=N\NC(=S)Nc2cccnc2)CC(C)(C)C1	1.78µM*	3.16µM*	-0.9%[0.457 µM]	12.9%	6.3%[57.1 µM]	-1.5
COC(=O)c1ccc(NS(=O)(=O)c2ccc(-c3cc(C)no3)s2)cc1	2.8%	-8.9%	-8.3%	6.4%	9.0%	8.1
COc1cc(/C=N\NC(=O)CC(=O)NCCc2ccccc2)ccc1O	0.8%	-24.8%	-19.0%[57.1 µM]	4.0%	20.0%[57.1 µM]	0.6
